# Sampled rows, rich in hits. Any-hit rate of the full collection: about 7%.
# BAZ2B block: BAZ2B (human) inhibition. Q9UIF8. AlphaScreen BAZ2B-H3K14Ac peptide displacement. Potency, µM (doses to about 114 µM), inactives show at the top dose activity change, negative = inhibition, actives largely listed as inhibitors. actives 4.4% (n = 360,000). AID 504333; note: potency is the fitted concentration of half-maximal effect; % is set by controls: 0 for no effect and ±100 for the full control effect; nearly all actives have a fitted effect of over 60% in size
#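 Complex of BAZ2B and biotin-H3K14Ac (50 nM apiece) forms over 30 min at RT, then faces library compounds up to 110 uM for another 30 min; AlphaScreen beads added, 20 min dark incubation, luminescence read.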
# JMJD2A Tudor: blocks the human JMJD2A Tudor domain | actives 4.4% (n = 390,000) | O75164 | AlphaScreen JMJD2A-Tudor / H3K4me3 peptide binding | Potency, µM (doses to about 114 µM), inactives show at the top dose activity change, negative = inhibition, hits mostly inhibitors; note: potency is the fitted concentration of half-maximal effect; % is set by controls: 0 for no effect and ±100 for the full control effect; nearly all actives have a fitted effect of over 50% in size
# PI5P4K alpha inh: inhibitors of human PI5P4K alpha; max response, %; actives 1.2% (n = 330,000); P48426; PI5P4Kalpha enzyme, ADP-Glo luminescence, 60 min; stronger effect = lower value; active = max response of -50% or lower; inconclusive = between -30% and -50%; inactive = -30% or higher; note: value at the top dose of about 77 µM; % is set by controls: 0 for no effect and ±100 for the full control effect
# Target sequence (P48426 whole entry, looked up): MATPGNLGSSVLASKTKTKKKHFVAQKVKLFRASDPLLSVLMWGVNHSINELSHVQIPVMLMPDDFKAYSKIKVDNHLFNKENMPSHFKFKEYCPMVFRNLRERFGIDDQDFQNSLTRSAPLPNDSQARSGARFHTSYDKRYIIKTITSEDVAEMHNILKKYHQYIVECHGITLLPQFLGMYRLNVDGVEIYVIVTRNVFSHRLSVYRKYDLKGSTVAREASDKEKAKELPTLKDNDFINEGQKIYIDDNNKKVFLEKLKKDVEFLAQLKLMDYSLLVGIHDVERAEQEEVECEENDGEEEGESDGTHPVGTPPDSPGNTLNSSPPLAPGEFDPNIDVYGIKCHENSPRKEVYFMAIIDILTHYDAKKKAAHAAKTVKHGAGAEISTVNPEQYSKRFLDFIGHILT
#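 PI5P4Kalpha ADP-Glo assay; 5 microM ATP final; 60 min RT reaction; HEPES pH 7.4/EGTA/CHAPS, 5% DMSO; controls lacking substrate or enzyme; luminescent end-point.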
# PLK1 PBD block: inhibitors of human PLK1 polo-box domain binding | P53350 | Plk1 PBD binding of FITC phosphopeptide, fluorescence polarization | Potency, µM, for inactives: max response, negative = inhibition, actives largely listed as inhibitors | actives 2.8% (n = 360,000) | AID 720504; note: potency is the fitted concentration of half-maximal effect; series mostly up to about 57 µM; % is set by controls: 0 for no effect and ±100 for the full control effect; nearly all actives have a fitted effect of over 65% in size
# HP1b chromo inh: inhibitors of HP1-beta chromodomain binding to methylated histone tails; actives 0.56% (n = 390,000); AlphaScreen HP1-beta / biotin-H3K9me3 peptide binding; Potency, µM (top dose mostly 114 µM), without a hit: top-dose activity change, negative = inhibition, hits mostly inhibitors; AID 540317; P83916; note: potency is the fitted concentration of half-maximal effect; nearly all actives have a fitted effect of over 70% in size
# Target sequence (P83916 whole entry, looked up): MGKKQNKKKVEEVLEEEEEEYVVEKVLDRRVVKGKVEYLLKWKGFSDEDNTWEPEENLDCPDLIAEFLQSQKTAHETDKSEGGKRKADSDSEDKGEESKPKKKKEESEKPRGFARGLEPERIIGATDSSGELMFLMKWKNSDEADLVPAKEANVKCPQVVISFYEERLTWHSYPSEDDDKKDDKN
#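 HP1-beta protein (50 nM final) preincubated 30 min at room temperature with biotinylated H3(1-18)K9me3 peptide (50 nM) in PBS pH 7.4, 0.01% Tween-20, then compound added for 30 min. AlphaScreen streptavidin donor/nickel chelate acceptor beads (10 ug/mL final), 30 min dark, luminescence read.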
# KAT2A inh: inhibitors of human GCN5L2 histone acetyltransferase. Q92830. GCN5L2 HAT assay, ThioGlo1 CoA-SH fluorescence. Potency, µM (doses to about 58.9 µM), for inactives: top-dose activity change, negative = inhibition, usual class: inhibitors. actives 0.21% (n = 390,000); note: potency is the fitted concentration of half-maximal effect; % is set by controls: 0 for no effect and ±100 for the full control effect
#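 Titration-based screen in which CoA formation is detected via maleimide probe ThioGlo1 (50uM) turning fluorescent on thiol reaction; substrates H3(1-25) 75uM and acetyl-CoA 70uM, GCN5L2 20nM, 20 min incubation at room temperature.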
# Starred values were filed as active, the others as inactive; ? = inconclusive; · = no result shown; ! = not active in a repeat; [ ] = remark or other dose. Unless noted, calls come from the whole dose curve; as a rule, active = well fitted curve in the direction sought with a large enough effect; inconclusive = small, poorly fitted or top-dose-only effect, or another doubt; inactive = no such curve, though single readings can be large; an effect the other way counts as inactive or inconclusive.
SMILES,BAZ2B block,JMJD2A Tudor,PI5P4K alpha inh,PLK1 PBD block,HP1b chromo inh,KAT2A inh
COc1cccc(Nc2ccccc2C(=O)O)c1,?,-17%,-27,-11%,13%,1%
O=S(=O)(NC1CC2CCC1C2)c1ccc(Br)cc1 (stereo not drawn),-1%,12%,-2,-9%,68%,-8%
CCOc1ccc(-c2csc(NNC3=NCCCCC3)n2)cc1,50µM*,-8%[11.4 µM],-17,19µM*,?,-6%
Cc1ccc(NS(=O)(=O)c2cccc3nsnc23)cc1C,?,-23%,-10,-12%,-3%,-14%
Cc1ccc(C2C(C#N)=C(N)SC(N)=C2C#N)c(C)c1,3%,89µM*,-63*,32%,49%,-12%
CCOc1ccc(S(=O)(=O)N/N=C(\C)c2ccc(OC)cc2OC)cc1,-14%,-19%[11.4 µM],-27,15µM*,?,-15%
COc1ccc(-c2nc(C(N)=O)c3c(n2)n(-c2ccccc2OC)c(=O)n3C)c(OC)c1,-3%,-2%,·,·,30%[57 µM],4%
CCNC(=O)OCCC12CC3CC(CC(C3)C1)C2,4%,15%,3,1%,30%,2%
CN(C(=O)c1cccc(NC(=O)Cc2ccc(NC(=O)C3CCN(C(=O)C4CCCC4)CC3)cc2)c1)C1CC1,·,2%,-8,1%,51%,·
COc1cccc(-c2nc(N3CCC(C)CC3)c3ccccc3n2)c1O,?,56µM*,12,-6%,-44%,-10%
CCc1nnc(NS(=O)(=O)c2ccc(N/C=C\C(=O)c3ccc(C)cc3)cc2)s1,?,?,-19,?,19%,-3%
CCOCc1nnc(NC(=O)c2ccc(OC)cc2)s1,11%,-1%,1,-2%,30%,1%
Cc1ccc(S(=O)(=O)Nc2nc(C)c(NC(=O)Nc3ccc(Cl)cc3Cl)s2)cc1,-35%,-25%,-16,21µM*,-21%,-10%
Cc1ccc(OCCC(=O)OCC(=O)NCCc2ccc(Cl)cc2)cc1,-4%,0%,21,-5%,27%,-4%
COc1ccc(C)cc1S(=O)(=O)N1CCC(C)CC1,4%,-7%,·,-9%,12%,-9%
CCOc1ccccc1C=NN1CCCCCC1,·,45µM*,-2,3%,?,·
O=C(COC(=O)CC1CCCC1)Nc1cc2c(cc1Cl)C(=O)c1ccccc1C2=O,56µM*,56µM*,?,-16%,-26%,-15%
NC(=O)c1ccc(SCC(=O)OCC(=O)NC2CCCCCCC2)c([N+](=O)[O-])c1,-23%,?,?,24µM*,?,-14%
Cc1ccc(C2SCC(=O)N2Cc2ccccc2)cc1 (stereo not drawn),4%,2%,8,-8%,42%,-4%
COc1ccc(CNC(=O)c2cn(Cc3ccc(S(=O)(=O)N(C)C)cc3)c(=O)s2)cc1,·,·,5,-9%,·,·
CCn1c(-c2csc3c2CCC(C)C3)n[nH]c1=S (stereo not drawn),-30%,35µM*,2,-4%,-10%,0%
COc1ccc2oc(C(=O)NCCc3ccccc3)c(C)c2c1,8%,9%,-20,0%,27%,2%
O=C(COC(=O)CSc1ccc([N+](=O)[O-])cc1)NC1CCCCCCC1,-8%,?,?,24µM*,?,-5%
CCOC(=O)c1c(NC(=O)CCC(=O)O)sc2c1CCCCC2,-5%,?,-20,6.7µM*,?,-14%
CC(=O)c1cc(-c2ccccc2)n(CCC(=O)NC2CCCCC2)c1C,50µM*!,-15%,5,-1%,25%,-9%
SMILES,BAZ2B block,JMJD2A Tudor,PI5P4K alpha inh,PLK1 PBD block,HP1b chromo inh,KAT2A inh
NS(=O)(=O)c1cccc(NC(=O)CSc2ncnc3ccccc23)c1,-2%,-11%,-4,-19%,25%,2%
COc1ccc(CNC(=O)c2cccc3c(-c4cnn(C)c4)coc23)cc1OC,·,·,3,-5%,·,·
Cc1ccc(C(=O)c2cc3c(cc2[N+](=O)[O-])OCCO3)cc1,56µM*,?,-1,-7%,-18%,-2%
CN(C)C(=S)Nc1nc2ccccc2s1,-37%,3.5µM*,?,11µM*,?,2%
N#CC1=C2SCN(Cc3ccco3)CN2C(=O)CC1c1c(F)cccc1Cl (stereo not drawn),-6%,14µM*,-50*,27µM*,?,-6%
Nc1ncc(N=Nc2cc(C(=O)O)ccc2Cl)s1,89µM*,?,-54*,?,?,-3%
CCOc1ccc(NC(=O)CC(Cc2cc(C)cc(C)c2)C(=O)O)cc1 (stereo not drawn),31%,-12%,-5,-2%,7%,0%
CCCCSc1nc(N)nc2c1ncn2C1OC(CO)C(O)C1O (stereo not drawn),·,-12%,1,-3%,36%,·
COc1ccc(C(NC(=O)C(C)C)c2ccc3cccnc3c2O)cc1 (stereo not drawn),45µM*,-26%,1,-12%,46%,-1%
CC(C)c1ccccc1-n1cc[nH]c1=S,?,22µM*,-6,-21%,23%,-9%
COc1cccc(NC(=O)CSC2=Nc3ccccc3C3=NC(CC(=O)NCCc4ccccc4)C(=O)N23)c1 (stereo not drawn),9%,-21%,·,·,20%,0%
COc1ccc(OCC(O)CN2CCN(CC(O)COc3ccc(OC)cc3)CC2)cc1 (stereo not drawn),-5%,-17%,2,4%,16%,-5%
O=C(CCCn1nnnc1CN1CCOCC1)N1CCC(c2ccccc2Cl)C1 (stereo not drawn),-21%,32%,2,2%,35%,-4%
O=C1N=c2ccccc2=C1c1[nH]c(=S)[nH]c1O,?,-23%,?,-10%,-9%,-15%
COc1cc(O)c(C(C)=O)c(CC(=O)O)c1,40µM*,32µM*,-13,?,?,-11%
Cc1oc2ccc(O)c(CN(C)Cc3ccccc3)c2c1C(=O)Nc1cccc(C(F)(F)F)c1,-23%,-15%,·,·,23%,?
CC[C@H]1C(c2ccc(F)cc2)=NN(c2ccccc2)[C@@H]1CO,·,59%,7,-4%,221%,40µM*!
O=C(CN1C(=O)/C(=C/c2ccco2)SC1=S)Nc1ccc(C(=O)O)c(O)c1,28µM*,-11%,-68*,13µM*,30%,?
Nc1ccc(C(=O)N/N=C/c2cn(Cc3ccccc3F)c3ccccc23)cc1,35µM*,89µM*,2,1%,9%,?
